System: Vero E6 infected with SARS-CoV-2
Assay: inhibition of SARS-CoV-2 cytopathic effect; higher = more antiviral protection, active = above 15
Conditions: 48 h

Measured: inhibition of SARS-CoV-2 cytopathic effect

CC(C)[C@H](CO)Nc1nc(Nc2cccc(Cl)c2)c2ncn(C(C)C)c2n1 [purvalanol-A]
inactive: 1 nM -1.59% | 8.33 nM -0.55% | 100 nM -0.26% | 833.33 nM 2.68% | 10000 nM -2.25%

CCc1ccc(OCc2ccccc2C(=O)Nc2ccc3nc(C)cc(N)c3c2)cc1
inactive: 1 nM 0.87% | 8.33 nM 3.61% | 100 nM 2.46% | 833.33 nM 1.94% | 10000 nM -28.4%

COc1cccc(CN(C(=O)CC(C)(C)C)[C@H]2C[C@@H](C(=O)N3CCNCC3)N(Cc3ccc4c(c3)OCO4)C2)c1
inactive: 1 nM 7.37% | 8.33 nM 2.78% | 100 nM 5.86% | 833.33 nM -0.43% | 10000 nM -2.99%

c1ccc2c(Oc3nc(Nc4ccc(N5CCOCC5)cc4)c4ncn(C5CCCCC5)c4n3)cccc2c1 [purmorphamine]
inactive: 1 nM 0.27% | 8.33 nM 1.18% | 100 nM 0.24% | 833.33 nM 2.43% | 10000 nM -5.44%

O=c1[nH]c2ccc(Cl)cc2c(N[C@@H]2CN3CCC2CC3)c1-c1nc2ccccc2[nH]1
inactive: 1 nM 0.01% | 8.33 nM 0.79% | 100 nM -0.9% | 833.33 nM -5.44% | 10000 nM -15.4%

CC(C)N(CCC(C(N)=O)(c1ccccc1)c1ccccn1)C(C)C (stereo not given) [disopyramide]
inactive: 1 nM -2.08% | 8.33 nM -2.32% | 100 nM -1.92% | 833.33 nM -0.48% | 10000 nM -5.17%

NC(=O)CN1CC[C@@H](NC(=O)[C@@H]2CCCN2)C1=O
inactive: 1 nM 1.05% | 8.33 nM -1.41% | 100 nM 0.01% | 833.33 nM 0.9% | 10000 nM 0.65%

Oc1cccc(Nc2ncc(F)c(Nc3cccc(O)c3)n2)c1
inactive: 1 nM 2.79% | 8.33 nM 0.2% | 100 nM 0.24% | 833.33 nM -2.05% | 10000 nM -5.48%

CCN1CCN(C(=O)N[C@@H](C(=O)N[C@@H]2C(=O)N3C(C(=O)O)=C(CSc4nnnn4C)CS[C@H]23)c2ccc(O)cc2)C(=O)C1=O [cefoperazone]
inactive: 1 nM -0.37% | 8.33 nM -0.65% | 100 nM 0.99% | 833.33 nM 3.89% | 10000 nM 2.57%

Cc1cc2c(C(N)=O)cccc2n1-c1nc2c(c(NCc3ccccc3)n1)COCC2
inactive: 1 nM 1.91% | 8.33 nM -0.78% | 100 nM -2.17% | 833.33 nM 11.2% | 10000 nM -31.7%

COc1cccc([C@H](O)C2CCN(CCc3ccc(F)cc3)CC2)c1OC [volinanserin]
inactive: 1 nM -1.28% | 8.33 nM -0.6% | 100 nM -3.32% | 833.33 nM -1.38% | 10000 nM -2.28%

O=C(Nc1cc(C(F)(F)F)ccc1O)Nc1cc(C(F)(F)F)ccc1O
inactive: 1 nM -2.23% | 8.33 nM 2.44% | 100 nM 6.17% | 833.33 nM -1.82% | 10000 nM -0.23%

N[C@H]1C[C@@H]1c1ccccc1 (racemic) [tranylcypromine]
inactive: 1 nM 0.8% | 8.33 nM -0.11% | 100 nM -0.1% | 833.33 nM 0.19% | 10000 nM 2.21%

C[C@H](Cc1ccc2c(c1)OC(C(=O)O)(C(=O)O)O2)NC[C@H](O)c1cccc(Cl)c1
inactive: 1 nM 0.95% | 8.33 nM 3.71% | 100 nM -1.72% | 833.33 nM -1.35% | 10000 nM 2.18%

O=C(O)CNC(=O)c1nc(Cl)c2ccccc2c1O
inactive: 1 nM 0.76% | 8.33 nM 0.65% | 100 nM 4.78% | 833.33 nM 2.19% | 10000 nM -0.7%

COc1ccc2c(OCc3nnc4ccc(-c5ccccc5)nn34)ccnc2c1
inactive: 1 nM 1.19% | 8.33 nM -0.48% | 100 nM 0.42% | 833.33 nM -0.17% | 10000 nM 1.81%

C[C@H](N)[C@H](O)c1cccc(O)c1 [metaraminol]
inactive: 1 nM 5.57% | 8.33 nM 5.04% | 100 nM 2.34% | 833.33 nM 1.83% | 10000 nM 1.14%

CC(=O)Oc1ccccc1C(=O)Nc1ncc([N+](=O)[O-])s1 [nitazoxanide]
inactive: 1 nM 4.76% | 8.33 nM -3.73% | 100 nM -1.27% | 833.33 nM -0.63% | 10000 nM 8.82%

CCC[C@@H]1C[C@@H](C(=O)N[C@@H]([C@H]2O[C@H](SC)[C@H](OP(=O)(O)O)[C@@H](O)[C@H]2O)[C@H](C)Cl)N(C)C1 [Clindamycin phosphate]
inactive: 1 nM 2.18% | 8.33 nM -1.74% | 100 nM 2.16% | 833.33 nM 1.59% | 10000 nM 0.27%

c1nc2c(NC3CCCCC3)nc(Nc3ccc(N4CCOCC4)cc3)nc2[nH]1 [reversine]
inactive: 1 nM 3.13% | 8.33 nM 6.21% | 100 nM 1.52% | 833.33 nM -0.29% | 10000 nM -7.06%

Cc1cc(C)n(-c2cccc([C@H](CC(=O)O)CN3CC[C@@H](CCc4ccc5c(n4)NCCC5)C3)c2)n1 [integrin-antagonist-1]
inactive: 1 nM 6.72% | 8.33 nM 7.35% | 100 nM 0.83% | 833.33 nM 0.99% | 10000 nM -0.92%

Cc1cc(C)c(CNC(=O)c2cc(-c3ccc(CN4CCOCC4)cc3)cc3c2cnn3C2CCCC2)c(=O)[nH]1
inactive: 1 nM -0.23% | 8.33 nM 1.2% | 100 nM 1.14% | 833.33 nM -1.29% | 10000 nM -1.46%

c1cc(-c2sc(-c3ccncc3)c(-c3ccncc3)c2-c2ccncc2)ccn1
inactive: 1 nM -1.78% | 8.33 nM -0.14% | 100 nM -3.51% | 833.33 nM -4.39% | 10000 nM -5.36%

Cc1noc(NS(=O)(=O)c2ccc(N)cc2)c1C [sulfafurazole]
inactive: 1 nM -0.27% | 8.33 nM -1.19% | 100 nM 0.89% | 833.33 nM -1.49% | 10000 nM 0.12%

OCc1ccccc1O[C@@H]1O[C@H](CO)[C@@H](O)[C@H](O)[C@H]1O [salicin]
inactive: 1 nM 0.33% | 8.33 nM 2.34% | 100 nM 1.75% | 833.33 nM 2.27% | 10000 nM 5.91%

C[N+]1(C)CCC(=C(c2ccccc2)c2ccccc2)CC1 [diphemanil]
inactive: 1 nM -0.26% | 8.33 nM -0.4% | 100 nM -0.53% | 833.33 nM 2.17% | 10000 nM 2.09%

CN(C)C(=O)CCSC(SCCC(=O)O)c1cccc(/C=C/c2ccc3ccc(Cl)cc3n2)c1 (stereo not given)
inactive: 1 nM -1.06% | 8.33 nM -1.39% | 100 nM 3.57% | 833.33 nM 1.55% | 10000 nM 5.11%

CCS(=O)(=O)N1CCC[C@@H]2CN3CCc4cc(OC)ccc4[C@@H]3C[C@@H]21
inactive: 1 nM -0.74% | 8.33 nM 1.49% | 100 nM 0.02% | 833.33 nM 5.17% | 10000 nM -0.18%

C[N+]1([O-])[C@@H]2C[C@@H](OC(=O)[C@H](CO)c3ccccc3)C[C@H]1[C@@H]1O[C@@H]12 (stereo not given in full) [scopolamine-N-oxide]
inactive: 1 nM 7.18% | 8.33 nM 4.58% | 100 nM 3.81% | 833.33 nM 13.6% | 10000 nM 3.51%

COc1ccc(-c2sc(NC(=O)C(C)(C)C)nc2C)cc1S(=O)(=O)Nc1ccc(O)cc1 [PI4KIII-beta-inhibitor-1]
inactive: 1 nM -2.8% | 8.33 nM -1.82% | 100 nM 0.52% | 833.33 nM 0.18% | 10000 nM 5.19%

NC(=O)Cc1cccc(C(=O)c2ccccc2)c1N [nepafenac]
inactive: 1 nM -0.09% | 8.33 nM 1.07% | 100 nM -0.56% | 833.33 nM -1.36% | 10000 nM -2.65%

CSCC[C@H](NC(=O)[C@H](CC(C)C)NC(=O)CNC(=O)[C@H](Cc1ccccc1)NC(=O)[C@H](Cc1ccccc1)NC(=O)[C@H](CCC(N)=O)NC(=O)[C@H](CCC(N)=O)NC(=O)[C@@H]1CCCN1C(=O)[C@H](CCCCN)NC(=O)[C@@H]1CCCN1C(=O)[C@@H](N)CCCN=C(N)N)C(N)=O [substance-P]
inactive: 1 nM -5.5% | 8.33 nM -11.3% | 100 nM -9.37% | 833.33 nM -10.4% | 10000 nM -5.64%

OCC(O)CN1CCN(c2ccccc2)CC1 (stereo not given) [dropropizine]
inactive: 1 nM -2.5% | 8.33 nM -2.56% | 100 nM -2.71% | 833.33 nM -2.45% | 10000 nM -3%

CC(C)C[C@H](NC(=O)[C@H](CCCCN)NC(=O)[C@H](CCCNC(=N)N)NC(=O)[C@H](C)NC(=O)[C@H](CO)NC(=O)[C@H](CCCCN)NC(=O)[C@H](CCCNC(=N)N)NC(=O)[C@H](C)NC(=O)CNC(=O)[C@@H](NC(=O)[C@H](Cc1ccccc1)NC(=O)CNC(=O)CNC(=O)[C@@H](N)Cc1ccccc1)[C@@H](C)O)C(=O)N[C@@H](C)C(=O)N[C@@H](CC(N)=O)C(=O)N[C@@H](CCC(N)=O)C(=O)O [orphanin-fq]
inactive: 1 nM 1.63% | 8.33 nM -0.61% | 100 nM 0.09% | 833.33 nM 0.66% | 10000 nM 0.4%

CC(Cc1ccccc1)NCCC(c1ccccc1)c1ccccc1 (stereo not given) [prenylamine]
inactive: 1 nM 1.32% | 8.33 nM -1.92% | 100 nM -0.65% | 833.33 nM -1.29%
active: 10000 nM 23.1%

CC(C)[C@]12O[C@H]1[C@@H]1O[C@]13[C@]1(O[C@H]1C[C@H]1C4=C(CC[C@@]13C)C(=O)OC4)[C@@H]2O [triptolide]
inactive: 1 nM -1.16% | 8.33 nM -2.32% | 100 nM -12.1% | 833.33 nM -9.06% | 10000 nM -8.11%
